Screens from PubChem.
Sm TGR inh – blocks Schistosoma mansoni thioredoxin glutathione reductase | Q962Y6 | purified TGR, DTNB reduction, TNB absorbance 405 nm | Potency, µM (top dose mostly 114 µM), for inactives: at the top dose activity change, negative = inhibition, hits mostly inhibitors | actives 3% (n = 360,000) | AID 485364; also: potency is read from the fitted curve at half-maximal effect; nearly all actives have a fitted effect of over 60% in size
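Kinetic colorimetric format: TGR-catalysed, NADPH-driven DTNB reduction monitored via TNB absorbance. Enzyme dispensed at 20 nM; compound exposure 15 min at room temperature before reaction start.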
HCMV antiviral – human cytomegalovirus inhibition; HFF cells, HCMV-luciferase reporter, 72 h; active compounds read low; AID 1259415; actives 4.5% (n = 410,000); activity change, negative = inhibition, % at 57.5 µM; in the data active = activity change below about -60%; inconclusive = no clear call, values can overlap the other calls; inactive = above about -39%
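Steps: HFFs plated, 16 h 37C; compounds added; HCMV-luciferase added to MOI 1 PFU/cell; 72 h 37C; OneGlo reagent, 5 min room temperature; luminescence read, normalized to controls.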
Giardia FBPA inh – blocks Giardia fructose-bisphosphate aldolase activity. AID 2451. A8B2U2. Potency, µM (doses to about 59.6 µM), for the others: at the highest dose activity, negative = inhibition, usual class: inhibitors. actives 0.71% (n = 290,000). purified Giardia FBPA; also: potency is read from the fitted curve at half-maximal effect; nearly all actives have a fitted effect of over 55% in size
Target sequence (A8B2U2 whole entry, looked up): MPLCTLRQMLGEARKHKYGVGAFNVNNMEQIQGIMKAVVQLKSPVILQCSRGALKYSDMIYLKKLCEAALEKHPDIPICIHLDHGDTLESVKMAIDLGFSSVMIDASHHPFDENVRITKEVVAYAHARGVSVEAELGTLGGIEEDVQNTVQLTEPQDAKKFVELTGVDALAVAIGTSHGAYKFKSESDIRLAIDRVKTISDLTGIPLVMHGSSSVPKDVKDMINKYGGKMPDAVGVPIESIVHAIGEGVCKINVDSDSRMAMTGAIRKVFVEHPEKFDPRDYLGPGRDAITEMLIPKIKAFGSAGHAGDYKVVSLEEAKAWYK
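40 nM FBPA preincubated 10 min at RT with compound (up to 57.5 uM final), then substrate plus GAPDH/TPI/NAD/arsenate coupling and diaphorase/resazurin added. Fluorescence read after 20 min at RT, 525/598 nm.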
Pf growth 96h – P. falciparum growth inhibition at 96 hour, primary screen for plastid delayed-death inhibitors. AID 504834. actives 6.9% (n = 320,000). Potency, µM (top dose mostly 28.7 µM), for the others: top-dose activity change, negative = inhibition, usual class: inhibitors. P. falciparum luciferase reporter growth, 96 h; also: potency is read from the fitted curve at half-maximal effect
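Erythrocytes infected with luciferase-expressing P. falciparum were dispensed at 2% hematocrit and 0.05% parasitemia (final), then incubated with compounds 96 hours at 37 C in 5% CO2. Luminescence after detection reagent addition reported growth.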
Pf growth 48h – inhibits P. falciparum growth in the first generation, 48 h; P. falciparum luciferase growth in erythrocytes, 48 h; Potency, µM (doses to about 28.7 µM), for the others: top-dose activity change, negative = inhibition, usual class: inhibitors; actives 5.9% (n = 310,000); AID 504832; also: potency is read from the fitted curve at half-maximal effect
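A one-generation exposure of luciferase-tagged malaria parasites in RPMI 1640/Albumax erythrocyte culture, 37 C and 5% CO2. Inhibition is inferred from decreased luminescence after adding detection reagent.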
* = called active by the depositor; u = inconclusive; x = no result shown; ! = a repeat was not active. Sampled rows, rich in hits. Any-hit rate of the full collection: about 14%. Unless noted, calls follow the shape of the dose curve; as a rule, active = well fitted curve in the direction sought with a large enough effect; inconclusive = small, poorly fitted or top-dose-only effect, or another doubt; inactive = no such curve, though single readings can be large; an effect the other way counts as inactive or inconclusive. % is scaled to controls: 0 for no effect and ±100 for the full control effect.

SMILES	Sm TGR inh	HCMV antiviral	Giardia FBPA inh	Pf growth 96h	Pf growth 48h
Cc1nc(C(F)(F)F)ccc1C(=O)N1CCC1(C)C(=O)NS(=O)(=O)c1ccc(C#N)cc1 (stereo not drawn)	x	14.6	x	x	x
Cc1nc(C(=O)NNC(=O)c2c(-c3c(Cl)cccc3Cl)noc2C)cs1	13.4%	u	-14.2%	u	u
N#CCC(=N)N1CCN(c2ccc(F)cc2)CC1	-14.6%	-31.9	-6.4%	0.0%	-28.4%
COc1cccc(NC(=O)CN(C)C(=O)c2ccc(COc3ccccc3)o2)c1	-3.6%	75.3	x	14.7µM*	14.7µM*
O=C(/C=C/c1ccc(Br)cc1)NC(=S)N1C[C@H]2C[C@H](C1)c1cccc(=O)n1C2	-17.9%	2.7	u	u	15.8%
C[C@@]12C(=O)N(c3cccc(Cl)c3)C(=O)N1[C@H](c1ccc(Cl)cc1)[C@@H]1C(=O)N(C3CCCCC3)C(=O)[C@@H]12	-0.6%	-19.1	x	u	u
C[C@@H]1CN([C@H](C)CO)C(=O)CCCn2nncc2CO[C@@H]1CN(C)C(=O)Nc1cccc2ccccc12	x	-1.2	x	x	x
COc1ccc2c3c(cccc13)OC2=O	7.3%	5.4	-6.3%	26.2%	31.5%
Cc1cccc(CSC(=N)N)c1	-0.6%	-62.7*	-1.9%	-26.9%	-1.2%
N=c1c[n+](CC23CC4CC(CC(C4)C2)C3)[n-]o1	19.9%	-74.9*	0.9%	u	u
CC(C)(C)c1ccc(C(=O)NCC(=O)N/N=C/c2cccnc2)cc1	0.2%	-32.7	4.5%	18.4%	36.1%
COc1ccc(N2C(=O)NC3CC2(C)Oc2ccccc23)cc1OC (stereo not drawn)	13.0%	-61.8*	3.9%	0.0%	9.3%
Cc1ccc(OCC(=O)Oc2c(C)cccc2C)cc1	-10.8%	17.3	3.8%	0.329µM*	7.4%
CC(NC(=S)Nc1ccc(F)cc1)c1ccccc1 (stereo not drawn)	-15.7%	u	-3.2%	u	125.3%
Cc1ccccc1CS(=O)(=O)Cc1ccc(C(=O)NCCc2ccccc2)o1	u	-7.4	24.7%	-8.0%	u
CCn1nnc2cc(C(=O)Nc3cc(OC)cc(OC)c3)ccc21	-0.3%	3.1	x	38.7%	9.7%
CCOC(=O)C1CCN(C2=C(NS(=O)(=O)c3ccc(Cl)cc3)C(=O)c3ccccc3C2=O)CC1	u	-15.7	u	u	u
COc1cc(C2Nc3cccc4cccc(c34)N2)cc(OC)c1OC(C)=O	8.91µM*	-14.7	u	1.1%	-1.0%
C=C(C)COc1ccc(-c2n[nH]c(C)c2Oc2ccccc2OC)c(O)c1	1.0%	-19.9	-5.7%	4.65µM*	5.22µM*
CCCOc1ccccc1NC(=O)CC1Nc2ccccc2NC1=O (stereo not drawn)	-24.1%	8.0	-6.3%	27.1%	9.28µM*
CC(=O)Nc1ccc(C2NC(=O)CCC2[N+](=O)[O-])cc1 (stereo not drawn)	-0.3%	9.2	0.0%	24.1%	9.2%
COc1cc(/C=C(\C#N)c2nc3ccc(C)cc3[nH]2)ccc1OC(C)C	4.4%	-68.0*	x	x	x
O=c1c(-c2ccccc2)nc2cnc(N3CCNCC3)nc2n1-c1ccccc1	x	x	1.5%	x	x
Cc1cc(OCC(=O)OCC(=O)Nc2ccc(Cl)cn2)ccc1Cl	-0.3%	81.6	x	42.6%	5.1%
CC(OC(=O)c1cccc([N+](=O)[O-])c1)C(=O)NCc1ccc2c(c1)OCO2 (stereo not drawn)	-7.6%	0.1	x	-3.6%	-8.0%
SMILES	Sm TGR inh	HCMV antiviral	Giardia FBPA inh	Pf growth 96h	Pf growth 48h
CC(=O)Nc1ccc(NC(=O)CSc2nnc(NC(=O)c3cccc(F)c3)s2)cc1	-10.1%	-39.5	x	53.4%	49.7%
COc1ccc(OC)c(NC(=O)c2ccc(CSc3nnc(C)s3)cc2)c1	1.3%	-17.2	0.5%	69.5%	u
CCN(CC)CCC(c1cc(OC)c(OC)c(OC)c1)c1c(OC)cc(OC)c2c(C)cc(=O)oc12 (stereo not drawn)	18.2%	1.1	3.8%	u	9.28µM*
CCn1c(=O)c2cc(C(=O)NCc3ccc(F)cc3Cl)sc2c2ccccc21	-3.9%	-2.0	x	x	x
Cc1noc(C)c1COc1cccc(C(=O)OC(C)C#N)c1 (stereo not drawn)	5.6%	21.9	1.1%	41.9%	u
COCc1c(CCl)cnc(C)c1O	-6.7%	-2.1	0.6%	9.28µM*	-26.2%
COC(=O)C1=C(C)NC2=C(C(=O)CCC2)C1c1cn(Cc2ccc(Br)cc2)nc1-c1ccccc1 (stereo not drawn)	6.8%	u	0.5%	13.1µM*	8.28µM*
Cc1ccc(Nc2nc3ccccc3[nH]2)nc1	5.4%	-76.6*	5.4%	u	3.29µM*
O=C(CSc1ncc2c(n1)-c1cc(Cl)ccc1N(Cc1ccccc1)S2(=O)=O)Nc1ccc(F)cc1F	-25.8%	-98.1*	x	x	x
Cc1cc(OCC(=O)Nc2ncn[nH]2)ccc1Cl	-4.6%	3.1	x	1.85µM*	88.2%
Cn1c(-c2cccc(C(F)(F)F)c2)cc2cnc(Nc3ccc4c(c3)OCCO4)cc21	x	18.0	x	x	x
Cc1c(CCC(=O)NCCC(=O)O)c(=O)oc2c(C)c3oc4c(c3cc12)CCCC4	-7.7%	u	-2.7%	20.3%	-10.2%
Cc1ccccc1C(=O)Nc1nncs1	-0.2%	1.0	6.1%	x	10.2%
COc1ccc(C(C)=O)cc1COC(=O)CNC(=O)c1ccccc1F	8.91µM*	38.3	4.1%	17.5%	18.3%
NC1=CC(=O)C(=O)c2ccccc21	x	-63.6*	x	x	x
CCn1nc([N+](=O)[O-])c(C(C#N)c2nc3ccccc3n2C)c(Cl)c1=O (stereo not drawn)	14.1µM*	-13.8	4.5%	-16.2%	-2.1%
Cc1cn2c(=O)cc(COC(=O)c3cccc(NC(=O)C(C)Oc4ccccc4)c3)nc2s1 (stereo not drawn)	-9.2%	-64.4*	x	x	x
CCN(CC)c1ccc(SS(=O)(=O)O)cc1	9.5%	-36.9	u	10.4µM*!	13.1µM*
CCCn1c(SCC(=O)Nc2ccc(S(=O)(=O)N3CCOCC3)cc2)n[nH]c1=O	x	8.2	x	x	x
FC(F)(F)c1ccccc1-c1cc(NCc2cccnc2)ncn1	x	x	0.6%	x	x
CCc1ccc(NC(=O)CSc2ncc(S(=O)(=O)c3cc(C)ccc3C)c(=O)[nH]2)cc1	-10.8%	-1.4	x	x	x
CNCCc1c(C)n[nH]c1C	-2.4%	-5.9	0.3%	11.7µM*	0.2%
CCOc1ccccc1C(=O)NCC(=O)N(C)Cc1ccccc1C	-12.1%	-16.3	-3.9%	13.1µM*	10.4µM*
